# Compounds with a hit are over-represented: about 2.1% of the library has one in this group of screens.
# KKLEB cytotox: cytotoxicity in KKLEB CF airway cells, primary screen, cytotoxicity control for CF NF-kB inhibitor project, cell-based, uHTS, fluorescence assay plates | KKLEB CF airway cells viability, ATPlite luminescence, overnight; stronger effect = lower value; cells stimulated with P. aeruginosa culture filtrate | activity change (cytotoxicity), % at 5 µM | actives 0.36% (n = 360,000) | AID 602141, 2011;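 active means corrected activity change at or below -50% at 5 µM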
# EWS-Fli inh: EWS/Fli-driven NR0B1 reporter inhibitors, primary screen, A673 cells, NR0B1 luciferase, luminescence, MLPCN library. viability-normalised. actives 0.67% (n = 350,000). AID 651661, 2012. inhibition, % at 12.6 µM;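 active means mean inhibition of at least 50% after viability correction, with every replicate also passing that limit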;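 further: firefly luciferase signal divided by Alamar Blue viability fluorescence both relative to DMSO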
# CF NFkB block: inhibitors of PAF-induced NF-kB signaling, primary screen, cell-based, GFP fluorescence, uHTS; actives 0.86% (n = 360,000); inhibition, % at 5 µM; AID 588850, 2011; KKLEB NF-kB-GFP reporter, GFP fluorescence overnight;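 active means at least 50% inhibition at 5 µM, scaled per plate between neutral and stimulator controls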;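 further: PAF is a Pseudomonas aeruginosa culture filtrate used as stimulus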
# HIF-2a inh: HIF-2a reporter inhibitors, primary screen, luminescence, 786-0 RCC cells. 786-0 RCC cells HIF-2a reporter, luciferase luminescence, overnight. inhibition, % at 18.8 µM. actives 0.72% (n = 360,000);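 active means inhibition of the luminescence signal of 40% or more relative to plate controls, in a single-dose primary screen at 18.75 µM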
# PAX8 inh HTS: inhibitors of PAX8-driven TPO luciferase reporter, primary screen, RMG-I cells, single concentration | AID 652154, 2013 | SteadyGlo, 24 h | actives 1.2% (n = 360,000) | inhibition, % at 12.6 µM;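 active means mean replicate inhibition at least 60% with every replicate also reaching 60%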;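 further: luciferase light reporting Pax8 driven TPO promoter activity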
# Hits are given with their value; – = inactive; · = no result given.
SMILES,KKLEB cytotox,EWS-Fli inh,CF NFkB block,HIF-2a inh,PAX8 inh HTS
Cc1ccc(-c2ccc([C@H]3[C@H](CO)N4CCCCN(S(=O)(=O)c5cccc(C)c5)C[C@@H]34)cc2)cc1,·,–,·,·,87
Cc1cc(C)cc(OCC(=O)Nc2ccc(N3CCCCC3)cc2)c1,–,–,–,–,–
COc1ccc(NC(=O)N(C)C[C@@H]2Oc3ccc(NS(=O)(=O)c4ccc(OC)cc4)cc3C(=O)N([C@H](C)CO)C[C@H]2C)cc1,·,–,·,·,–
COc1cc(O)cc(O)c1C(=O)/C=C/c1ccccc1,–,–,52,–,·
COc1ccc(CNC(=O)C[C@H]2CC[C@@H](NC(=O)Nc3ccc4c(c3)OCO4)[C@H](CO)O2)cc1,·,–,·,·,–
CC(=O)OCC(=O)[C@@]1(O)CC[C@H]2[C@@H]3CCC4=CC(=O)CC[C@]4(C)[C@H]3[C@@H](O)C[C@@]21C,–,–,64,–,–
C[C@H](CO)N1C[C@H](C)[C@@H](CN(C)Cc2ccncc2)Oc2ccc(N(C)C)cc2C1=O,·,–,·,·,–
O=C(Cc1cccnc1)N[C@@H]1CC[C@H](CCn2cc(Cc3ccccc3)nn2)O[C@H]1CO,·,–,·,·,–
O=C(NC[C@H]1N[C@H](CO)[C@@H]1c1ccc(C2=CCCCC2)cc1)c1ccc(F)cc1,·,–,·,·,–
COc1cccc(N2CCN(c3ncnc4c3cnn4-c3ccc(C)cc3C)CC2)c1,-83,–,80,–,102
CN(C)CCOc1ccc2c(c1)C(=O)C(=Cc1ncc([N+](=O)[O-])n1C)C2,–,52,–,–,99
O=c1c2ccccc2ncn1Cc1cccc2ccccc12,–,–,–,–,–
CN1C/C(=C/c2ccncc2)C(=O)/C(=C/c2ccncc2)C1,–,56,–,–,–
CCN1CCN(Cc2ccc(NC(=O)c3ccc(C)c(NC(=O)C4=NN(c5ccccc5)C(=O)C4)c3)cc2C(F)(F)F)CC1,–,–,–,–,–
CN(Cc1ccccc1)C(=O)c1ccc(Nc2nc(C(N)Cc3ccccc3)cs2)nc1 (stereo not given),–,–,–,–,–
N#Cc1ccc(-c2ccc([C@@H]3[C@@H]4CN(S(=O)(=O)c5ccc(-c6ccccc6)cc5)C[C@H]3N4)cc2)cc1,·,–,·,·,75
C[C@@H]1CN([C@H](C)CO)C(=O)c2cc(NC(=O)Nc3ccc(C(F)(F)F)cc3)ccc2O[C@@H](C)CCCCO[C@H]1CN(C)S(=O)(=O)c1cccs1,·,–,·,·,71
CN1C[C@H]2[C@@H](c3ccccc31)[C@H](CO)N2Cc1ccccc1Cl,·,–,·,·,–
C#CCN(C[C@@H]1[C@@H](OC(=O)NCc2ccc(OC)c(OC)c2)[C@@H](OC(=O)NCc2ccc(OC)c(OC)c2)Cn2c(=O)ccc(=O)n21)S(=O)(=O)c1ccc(C)cc1,–,–,–,–,113
O=C(Nc1nc(-c2nc3ccccc3s2)cs1)c1ccc(S(=O)(=O)N2CCOCC2)cc1,–,·,55,–,·
Cc1cc(C)cc(OCC(=O)N(C)CC(=O)Nc2ccc(N3CCOCC3)cc2)c1,–,–,–,–,75
Cc1cc(C)c2c(=O)n3c(nc2c1)C(Cc1ccccc1)NC(=O)c1cc2ccccc2cc1-3 (stereo not given),-63,–,74,–,–
Cc1ccc(S(=O)(=O)N(C)C[C@H]2OCCCC[C@H](C)Oc3ccc(NS(=O)(=O)c4ccccc4)cc3C(=O)N([C@H](C)CO)C[C@@H]2C)cc1,·,–,·,·,62.3
COc1ccccc1C1CC(c2ccco2)=NN1c1ccccc1 (stereo not given),–,–,–,–,80
CC(C)Oc1ccccc1C1CC(=O)Nc2cc3c(cc21)OCO3 (stereo not given),–,·,–,–,68.3
SMILES,KKLEB cytotox,EWS-Fli inh,CF NFkB block,HIF-2a inh,PAX8 inh HTS
O=C(Cc1ccncc1)N1CC(=O)N2[C@H](C1)[C@@H](c1ccc(C3=CCCC3)cc1)[C@@H]2CO,·,–,·,·,–
CO[C@H]1CN(C)C(=O)c2ccc(NS(C)(=O)=O)cc2OC[C@H](C)N(C(=O)CN(C)C)C[C@@H]1C,·,–,·,·,–
C[C@@H]1CN([C@@H](C)CO)S(=O)(=O)c2ccc(C#Cc3ccccc3F)cc2O[C@H]1CN(C)C(=O)Cc1ccccc1,·,–,·,·,92
CCNC(=O)C1(C)CCN(C(=O)c2ccccc2F)C1 (stereo not given),–,–,–,–,96
CCN(CC)S(=O)(=O)c1cc(OC)ccc1N=Nc1ccc(O)c2ncccc12,–,–,–,–,96
Cc1ccc(-c2nc(N/N=C/c3ccncc3)c3ccccc3n2)cc1,-95.3,·,–,–,·
Cc1cccc(C)c1-n1nnnc1-c1nc2cc3ccccc3cc2[nH]c1=O,·,54.2,·,–,–
COc1ccc2c3c([nH]c2c1)[C@H](CO)N(Cc1nccs1)CC31CN(C(=O)C2CC2)C1,·,–,·,·,–
O=C(C[C@@H]1CC[C@H]2[C@@H](COC[C@@H](O)CN2S(=O)(=O)c2ccc(Cl)cc2)O1)NCCN1CCCC1,·,–,·,·,–
C[C@@H]1CCCCO[C@H](CN(C)CC2CCCCC2)[C@H](C)CN([C@H](C)CO)C(=O)c2cc(NC(=O)Nc3cccc4ccccc34)ccc2O1,·,87,·,·,–
COc1ccc2nc(C)cc(Nc3ccc(C(=O)O)cc3)c2c1,–,·,–,–,·
COc1ccc(-n2c(-c3ccccc3)nnc2-c2ccc(Cl)cc2)cc1,–,·,–,–,–
CC(=O)OCC(=O)C1(O)CCC2C3CCC4=CC(=O)CCC4(C)C3(F)C(O)CC21C (stereo not given),–,–,75,–,–
CC1(C)CC[C@]2(C(=O)n3ccnc3)CC[C@]3(C)[C@H](C(=O)C=C4[C@@]5(C)C=C(C#N)C(=O)C(C)(C)[C@@H]5CC[C@]43C)[C@@H]2C1,-70,76,85,90,–
C[C@@H]1CCCCO[C@H](CN(C)S(=O)(=O)c2ccc(Cl)cc2)[C@@H](C)CN([C@@H](C)CO)C(=O)c2cc(NS(=O)(=O)c3ccc(Cl)cc3)ccc2O1,·,–,·,·,68.3
